Compounds with a hit are over-represented: about 3.6% of the library has one in this group of screens.
HTT-AS act = activates huntingtin-antisense promoter activity; HEK293 HTT-AS promoter firefly luciferase reporter, 24 h; response scale: percent change from vehicle, -100% = no light; Potency, µM (titrated, usually from 57.5 µM), for inactives: at the highest dose activity change, positive = activation, hits mostly activators; AID 1508624; 48,000 compounds, 0.24% hits; further: nearly all actives have a fitted effect of over 55% in size
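Firefly luciferase readout (Dual-Glo, 10 min RT) after 24 h, 37 °C compound exposure (final up to 57.5 uM) of HEK293 reporter cells cultured 24 h beforehand; PTC124 at 50 uM final as control inhibitor; activity scaled vehicle 0%, zero RLU -100%.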
SKOV3 invasion = inhibitors of ovarian cancer cell adhesion and invasion in omental model; SKOV3ip1-GFP adhesion/invasion on 3D omental model, fluorescence; Potency, µM (top dose mostly 45.8 µM), for inactives: at the top dose activity change, negative = inhibition, most hits filed as inhibitors; 46,000 compounds, 0.1% hits; AID 1963576;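 further: plate controls were DMSO wells for no effect and tomatine positive control wells for full effect; nearly all actives have a fitted effect of over 65% in size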
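Primary human omental fibroblast/mesothelial 3D culture pre-formed 48 h. SKOV3ip1-GFP cells added with compounds (0.36-46 umol/L), incubated 2 h RT/16 h 37 C, fixed; GFP cells quantified at 488/509 nm.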
PMP22 txn = modulators of PMP22 gene transcription in S16 Schwann cells. S16 Pmp22-F2sN Schwann cells, FLuc/NLuc coincidence luminescence, 24 h. Potency, µM (doses to about 57.5 µM), without a hit: top-dose activity change, negative = inhibition, hits mostly inhibitors. 43,000 compounds, 2% hits. AID 1508649; active means clear falling dose curves in both reporters; inconclusive means both reporters move, but less clearly or upward; inactive means either reporter flat; the % is the NLuc reporter signal; further: on the % scale 0 is the no-effect control and ±100 the full control effect
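Schwann cells carrying the coincidence reporter were exposed to library compounds for 24 h at 37C, then lysed and read for FLuc and, after quenching, NLuc luminescence on a CCD imager.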
S16 F2sN tox = cytotoxicity in S16 Pmp22-F2sN Schwann cells. S16 Pmp22-F2sN Schwann cells viability, CellTiter-Glo, 24 h. Potency, µM (titrated, usually from 57.5 µM), without a hit: at the highest dose activity change, negative = cytotoxicity, actives largely listed as cytotoxic. 43,000 compounds, 0.48% hits; further: on the % scale 0 is the no-effect control and ±100 the full control effect; nearly all actives have a fitted effect of over 65% in size
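S16 Pmp22-F2sN Schwann cells (500-1,000/well) in phenol-red-free DMEM with 10% FBS received 23 nL compound by pin tool for 24 h at 37 °C. Viability was then read as CellTiter-Glo luminescence after 15 min at room temperature.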
HTT promoter inh = inhibitors of huntingtin promoter activity. Potency, µM (series often up to 57.5 µM), for the others: at the top dose activity change, negative = inhibition, usual class: inhibitors. AID 1508623. HEK293 HTT promoter firefly luciferase reporter, 24 h. 48,000 compounds, 0.93% hits; further: nearly all actives have a fitted effect of over 50% in size
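HEK293 luciferase promoter-reporter cells (2,500/well) plated 24 h, then compounds added at up to 57.5 uM final for 24 h at 37 °C. Firefly luminescence by Dual-Glo, normalized to vehicle (0%) and zero RLU (-100%).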
mTORC1 inh = mTORC1 pathway inhibition measured by phospho-rpS6; Tsc2-/- p53-/- MEF, phospho-rpS6 immunofluorescence/PI, 24 h; Potency, µM (titrated, usually from 38.3 µM), without a hit: at the highest dose activity change, negative = inhibition, actives largely listed as inhibitors; 44,000 compounds, 0.78% hits; AID 493208;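 further: plate controls were DMSO for no effect and rapamycin for full effect; nearly all actives have a fitted effect of over 50% in size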
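Cell-based qHTS: Tsc2-/- p53-/- MEF, 24 h cpd, 37 °C; fix/perm, anti-phospho-S6 Alexa-488 + PI; Acumen 488 nm scan; pS6/PI ratio, % positive cells; rapamycin 7.5 nM = inhibition ref; PI count = viability.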
* = called active by the depositor; i = inactive; u = inconclusive; x = no result given; [ ] = another dose, or the depositor's remark. Unless noted, the call rests on the fitted dose curve; in most records, active means well fitted curve in the direction sought with a large enough effect; inconclusive means small, poorly fitted or top-dose-only effect, or another doubt; inactive means no such curve, though single readings can be large; an effect the other way counts as inactive or inconclusive. Potency means the concentration at half of the fitted maximal effect.

SMILES	HTT-AS act	SKOV3 invasion	PMP22 txn	S16 F2sN tox	HTT promoter inh	mTORC1 inh
Cc1ccc(NC(=O)CCOc2ccccc2)cc1	10µM*	3.8%	-12.0%	3.0%	47.7%	-5.1%
COc1ccccc1-c1cc(C(=O)Nc2cc(Cl)ccc2O)no1	x	1.9%	x	x	x	-28.7%
Nc1nc(F)nc2c1ncn2[C@@H]1O[C@H](COP(=O)(O)O)[C@@H](O)[C@H]1O	6.4%	-16.6%	x	x	26.7%	x
Cc1ccc(S(=O)(=O)N2CCCC2C(=O)Nc2ccc(Br)cc2)cc1 (centres undefined)	-50.4%	i	u	u	31.6µM*	-0.2%
NC(=O)C1(N2CCCCC2)CCN(CCCN2c3ccccc3CCc3ccc(Cl)cc32)CC1	-37.8%	x	x	x	u	x
CCN(CC)CCCCNc1nc2cc(Cl)c(Cl)cc2nc1-c1ccc(-c2cccs2)s1	-24.4%	-13.2%	x	x	u	x
Cn1cc(C=CC(=O)c2cccc(F)c2)cc1C=CC(=O)NO	17.1%	-0.6%	x	x	33.1%	x
CCCc1nnc(NC(=O)c2nc(S(=O)(=O)Cc3ccc(C)cc3)ncc2Cl)s1	-30.4%	u	u	u	-31.2%	-18.0%
Cc1cc(NC(=O)c2oc3c(c2C)-c2[nH]ncc2CC3)ccc1Br	1.12µM*	u	u	-20.8%	68.2%	-0.9%
COc1ccccc1-c1cc(C(=O)Nc2cc(OC)c(OC)c(OC)c2)no1	-24.9%	-25.7%	3.77µM*	u	u	u
Fc1ccc(N2CCN(c3ncnc4c3nc3n4CCCCC3)CC2)cc1	-43.5%	i	u	0.8%	2.82µM*	4.0%
O=C(NCCSc1c[nH]c2ccccc12)c1ccc(Cl)cc1	-8.7%	10.3%	-3.1%	-27.1%	-1.6%	-2.5%
COc1ccccc1OCc1nc(-c2cccc(C)c2)no1	10µM*	7.1%	18.8%	1.9%	68.8%	20.3%
CC(=O)O[C@H]1CC[C@@]2(C)C(=CC[C@@H]3[C@@H]2CC[C@]2(C)C(C(C)=O)=CC[C@@H]32)C1	-5.3%	x	x	x	-4.2%	x
Cc1cc(Br)cc(C)c1NC(=O)c1cnc2ccccn2c1=O	28.2µM*	4.4%	-70.8%	u	35.5%	-1.0%
CCOC(=O)[C@@H](N)CCC(=O)N[C@@H](CSCc1ccccc1)C(=O)N[C@@H](C(=O)OCC)c1ccccc1	-17.7%	4.3%	x	x	-22.2%	x
Cc1ccc(CS(=O)(=O)c2ncc(Cl)c(C(=O)Nc3nc4ccc(C)cc4s3)n2)cc1	-85.8%	25.1µM*	6.48µM*	20µM*	u	-0.3%
COc1cccc(OC)c1-c1cc(C(=O)NC2(C(=O)O)C3CC4CC(C3)CC2C4)nn1-c1ccnc2cc(Cl)ccc12 (centres undefined)	-7.9%	12.7%	x	x	5.0%	x
CC(C)(C)COc1ccc(-n2cc(C(=O)O)cn2)cc1C#N	-77.9%	10.8%	x	x	u	x
CCN1CCN(CCCNC(=O)Cn2c(-c3cccs3)cc3ccccc32)CC1	-6.8%	-4.0%	u	u	-19.3%	-9.6%
CN[C@@H]1CN(c2ccc3c(=O)c(C(=O)O)cn(-c4nccs4)c3n2)C[C@@H]1OC	-34.1%[25.1 µM]	-4.7%[23.2 µM]	x	x	u	x
COc1ccc(S(=O)(=O)NCC(c2ccco2)S(=O)(=O)c2cccs2)cc1F (centres undefined)	-15.5%	7.4%	15µM*	12.6µM*	u	-4.9%
CCOc1ccc(S(=O)(=O)NCC(c2ccco2)S(=O)(=O)c2cccs2)cc1 (centres undefined)	-10.3%	-1.3%	u	u	u	0.7%
Cc1cccc(NC(=O)CSc2nnc(-c3cccs3)o2)c1	25.1µM*	1.7%	5.6%	-7.3%	89.3%	-7.5%
CCOC(=O)c1c(C)oc2ccc(N(C(=O)c3ccncc3)S(=O)(=O)c3ccc(F)cc3C)cc12	-47.6%	8.7%	u	-22.0%	u	-4.7%
SMILES	HTT-AS act	SKOV3 invasion	PMP22 txn	S16 F2sN tox	HTT promoter inh	mTORC1 inh
CCC1=C(c2ccc(C)cc2)S(=O)(=O)N=C1N1CCC(C(=O)NCCc2ccc(Cl)cc2)CC1	-39.7%	1.9%	u	u	20µM*	-17.8%
COc1ccc(S(=O)(=O)NCC(c2ccco2)S(=O)(=O)c2ccc(C)cc2)cc1F (centres undefined)	-8.5%	2.3%	u	u	-23.4%	-6.1%
Cc1c(CN2CCN(C(=O)C(C)C)CC2)sc2c(N3CCOCC3)nc(-c3cnc(N)nc3)nc12	-36.2%	19.1%	x	x	u	x
CCOC(=O)c1ccc(NS(=O)(=O)c2cc(Br)cc3c2N(C(C)=O)C(C)C3)cc1 (centres undefined)	-51.9%	i	u	-0.4%	15.8µM*	0.7%
Cc1c(O)cccc1C(=O)N[C@@H](CSc1ccccc1)[C@H](O)CN1C[C@H]2CCCC[C@@H]2C[C@@H]1C(=O)NC(C)(C)C	-44.5%	2.0%	x	x	u	x
COc1ccc(C(=O)NCCn2cc(SCc3cccc(F)c3)c3ccccc32)cc1OC	-58.1%	-17.0%	u	-21.5%	25.1µM*	5.2%
CC[C@@]1(O)C[C@H](O[C@H]2C[C@H](N(C)C)[C@H](O[C@H]3C[C@H](O)[C@H](O[C@H]4CCC(=O)[C@H](C)O4)[C@H](C)O3)[C@H](C)O2)c2c(cc3c(c2O)C(=O)c2c(O)cccc2C3=O)[C@@H]1C(=O)OC	-25.1%	5.8%	x	x	-1.9%	x
Cc1ccc(NC(=O)c2nc(S(=O)(=O)Cc3ccc(F)cc3)ncc2Cl)cc1C	-69.2%	11.2µM*	7.27µM*	10µM*	u	u
Cc1cccc(NC(=O)CCCn2c(C)c3cnn(-c4ccccc4)c(=O)c3c2C)c1C	-14.6%	i	-22.3%	-3.7%	-17.2%	1.0%
Cc1ccccc1-c1noc(-c2ccc(N3CCN(C)CC3)c([N+](=O)[O-])c2)n1	-69.7%	4.8%	u	18.0%	2.24µM*	2.9%
Cc1ccc(NCc2cccn2-c2nnc(N3CCCCCC3)s2)cc1	-61.7%	46.2%	u	-0.3%	7.94µM*	-3.9%
CCC1=C(c2ccc(C)cc2)S(=O)(=O)N=C1N1CCC(C(=O)NCc2ccc(C)cc2)CC1	-37.9%	i	-6.3%	u	u	-0.3%
CCC1=Nc2cc(C(=O)NCCc3ccc(OC)c(OC)c3)ccc2Sc2ccccc21	-38.0%	73.4%	u	-0.5%	u	0.6%
COc1ccc([C@@H]2CC(=O)c3c(O)cc(O[C@@H]4O[C@H](CO[C@@H]5O[C@@H](C)[C@H](O)[C@@H](O)[C@@H]5O)[C@@H](O)[C@H](O)[C@@H]4O)cc3O2)cc1O	-24.9%	-0.7%	x	x	u	x
O=C(NCc1ccc2c(c1)CCN2C(=O)c1ccccc1)Nc1cccc(C(F)(F)F)c1	-46.4%	-4.4%	-12.0%	5.8%	22.4µM*	-20.0%
Cc1ccnc(NC(c2ccccc2F)c2ccc3cccnc3c2O)c1 (centres undefined)	-48.7%	i	u	u	u	u
